From PubChem BioAssay (NCATS)
Records with an inconclusive call do not appear. Entries that show only a call come without a potency. Activity calls are given as the source filed them. Calls come from the whole dose curve; as a rule, active = well fitted curve in the direction sought with a large enough effect; inconclusive = small, poorly fitted or top-dose-only effect, or another doubt; inactive = no such curve, though single readings can be large; an effect the other way counts as inactive or inconclusive.

Assay: qHTS of pediatric cancer cell lines to identify multiple opportunities for drug repurposing: Primary screen for A673 cells (AID 1347092); note: nearly all actives have a fitted effect of over 45% in size
Conditions: A673 Ewing sarcoma viability, CellTiter-Glo ATP luminescence, 48 h; series mostly up to 46 µM
Summary of the method: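 Luminescence from CellTiter-Glo, taken after 15 min at room temperature, served as the proxy for metabolically active cells following 48 h treatment. Both potency and efficacy were taken from curves fitted to the titration data.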
In the case of CN1CC(=O)N/C1=N/C(=O)Nc1cccc(Cl)c1, the Potency is reported as “inactive”.
In the case of CCC1C(=O)OCC1Cc1cncn1C (stereo not given), the Potency is reported as “inactive”.

Assay: qHTS of pediatric cancer cell lines to identify multiple opportunities for drug repurposing: Primary screen for SK-N-MC cells (AID 1347093)
Conditions: SK-N-MC viability, CellTiter-Glo luminescence, 48 h; series mostly up to 46 µM
Summary of the method: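 Metabolically active cells were quantified by ATP-dependent luminescence (CellTiter-Glo, 15 min at room temperature) following 48 h treatment. Cells had been plated at 500-1,000 per well and settled for 5 h beforehand.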
For CC(N)C(=O)OC(C)(C)Cc1ccc(Cl)cc1 (stereo not given), the Potency was “inactive”.
For CN1CC(=O)N/C1=N/C(=O)Nc1cccc(Cl)c1, the Potency was “inactive”.
With CCC1C(=O)OCC1Cc1cncn1C (stereo not given) the Potency was “inactive”.

Assay: qHTS of pediatric cancer cell lines to identify multiple opportunities for drug repurposing: Primary screen for BT-37 cells (AID 1347094)
Conditions: BT-37 viability, CellTiter-Glo luminescence, 48 h; series mostly up to 57.3 µM
Summary of the method: (§1)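 Luminescence from CellTiter-Glo served as readout of metabolically active cells after 48 h compound exposure. Titrations: MIPE 11-point, from 0.78 nM; NPC 8-point, from 0.59 nM (final). Concentration-response curves came straight from the primary screen.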
In the case of CC(N)C(=O)OC(C)(C)Cc1ccc(Cl)cc1 (stereo not given), the Potency is reported as “inactive”.
In the case of CN1CC(=O)N/C1=N/C(=O)Nc1cccc(Cl)c1, the Potency is reported as “inactive”.
For CCC1C(=O)OCC1Cc1cncn1C (stereo not given), the Potency was “inactive”.

Assay: qHTS of pediatric cancer cell lines to identify multiple opportunities for drug repurposing: Primary screen for NB-EBc1 cells (AID 1347095)
Conditions: NB-EBc1 neuroblastoma viability, CellTiter-Glo luminescence, 48 h; series mostly up to 46 µM
Summary of the method: as §1
For CC(N)C(=O)OC(C)(C)Cc1ccc(Cl)cc1 (stereo not given), the Potency was “inactive”.
For CN1CC(=O)N/C1=N/C(=O)Nc1cccc(Cl)c1, the Potency was “inactive”.
In the case of CCC1C(=O)OCC1Cc1cncn1C (stereo not given), the Potency is reported as “inactive”.

Assay: qHTS of pediatric cancer cell lines to identify multiple opportunities for drug repurposing: Primary screen for U-2 OS cells (AID 1347096); note: nearly all actives have a fitted effect of over 50% in size
Conditions: U-2 OS viability, CellTiter-Glo luminescence, 48 h; series mostly up to 46 µM
Summary of the method: (§2)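 Cells (500-1,000/well) in growth media were settled 5 h at 37 degrees C, then given compounds for 48 h. Viability was read as CellTiter-Glo luminescence. Primary runs used MIPE at 11 points (0.78 nM-46 µM) and NPC at 8 points (0.59 nM-46 µM); follow-ups used 11 points.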
For CC(N)C(=O)OC(C)(C)Cc1ccc(Cl)cc1 (stereo not given), the Potency was “inactive”.
For CN1CC(=O)N/C1=N/C(=O)Nc1cccc(Cl)c1, the Potency was “inactive”.
For CCC1C(=O)OCC1Cc1cncn1C (stereo not given), the Potency was “inactive”.

Assay: qHTS of pediatric cancer cell lines to identify multiple opportunities for drug repurposing: Primary screen for Saos-2 cells (AID 1347097); note: nearly all actives have a fitted effect of over 40% in size
Conditions: Saos-2 viability, CellTiter-Glo ATP luminescence, 48 h; series mostly up to 46 µM
Summary of the method: as §1
With CC(N)C(=O)OC(C)(C)Cc1ccc(Cl)cc1 (stereo not given) the Potency was “inactive”.
With CN1CC(=O)N/C1=N/C(=O)Nc1cccc(Cl)c1 the Potency was “inactive”.
In the case of CCC1C(=O)OCC1Cc1cncn1C (stereo not given), the Potency is reported as “inactive”.

Assay: qHTS of pediatric cancer cell lines to identify multiple opportunities for drug repurposing: Primary screen for SK-N-SH cells (AID 1347098);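 note: DMSO served as neutral control and bortezomib at 2.3 µM as positive control; nearly all actives have a fitted effect of over 65% in size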
Conditions: SK-N-SH viability, CellTiter-Glo luminescence, 48 h; series mostly up to 57 µM
Summary of the method: (§3)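 Cells (500-1,000/well) rested 5 h, then received compounds for 48 h; metabolically active cells were measured by CellTiter-Glo luminescence. Final concentrations spanned up to 46 µM (MIPE, 11-point) or 0.59 nM-46 µM (NPC, 8-point) in primary screens, 11-point in follow-ups.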
With CC(N)C(=O)OC(C)(C)Cc1ccc(Cl)cc1 (stereo not given) the Potency was “inactive”.
In the case of CN1CC(=O)N/C1=N/C(=O)Nc1cccc(Cl)c1, the Potency is reported as “inactive”.
In the case of CCC1C(=O)OCC1Cc1cncn1C (stereo not given), the Potency is reported as “inactive”.

Assay: qHTS of pediatric cancer cell lines to identify multiple opportunities for drug repurposing: Primary screen for LAN-5 cells (AID 1347100)
Conditions: LAN-5 neuroblastoma viability, CellTiter-Glo luminescence, 48 h; series mostly up to 46 µM
Summary of the method: as §2
In the case of CC(N)C(=O)OC(C)(C)Cc1ccc(Cl)cc1 (stereo not given), the Potency is reported as “inactive”.
In the case of CN1CC(=O)N/C1=N/C(=O)Nc1cccc(Cl)c1, the Potency is reported as “inactive”.
For CCC1C(=O)OCC1Cc1cncn1C (stereo not given), the Potency was “inactive”.

Assay: qHTS of pediatric cancer cell lines to identify multiple opportunities for drug repurposing: Primary screen for BT-12 cells (AID 1347101); note: nearly all actives have a fitted effect of over 25% in size
Conditions: BT-12 viability, CellTiter-Glo luminescence, 48 h; series mostly up to 57.3 µM
Summary of the method: as §3
With CC(N)C(=O)OC(C)(C)Cc1ccc(Cl)cc1 (stereo not given) the Potency was “inactive”.
With CN1CC(=O)N/C1=N/C(=O)Nc1cccc(Cl)c1 the Potency was “inactive”.
For CCC1C(=O)OCC1Cc1cncn1C (stereo not given), the Potency was “inactive”.

Assay: qHTS of pediatric cancer cell lines to identify multiple opportunities for drug repurposing: Primary screen for Rh18 cells (AID 1347102); note: nearly all actives have a fitted effect of over 65% in size
Conditions: Rh18 rhabdomyosarcoma viability, CellTiter-Glo luminescence, 48 h; series mostly up to 46 µM
Summary of the method: as §2
In the case of CC(N)C(=O)OC(C)(C)Cc1ccc(Cl)cc1 (stereo not given), the Potency is reported as “inactive”.
With CN1CC(=O)N/C1=N/C(=O)Nc1cccc(Cl)c1 the Potency was “inactive”.
In the case of CCC1C(=O)OCC1Cc1cncn1C (stereo not given), the Potency is reported as “inactive”.

Assay: qHTS of pediatric cancer cell lines to identify multiple opportunities for drug repurposing: Primary screen for RD cells (AID 1347104); note: nearly all actives have a fitted effect of over 55% in size
Conditions: RD rhabdomyosarcoma viability, CellTiter-Glo luminescence, 48 h; series mostly up to 46 µM
Summary of the method: as §1
With CC(N)C(=O)OC(C)(C)Cc1ccc(Cl)cc1 (stereo not given) the Potency was “inactive”.
For CN1CC(=O)N/C1=N/C(=O)Nc1cccc(Cl)c1, the Potency was “inactive”.
With CCC1C(=O)OCC1Cc1cncn1C (stereo not given) the Potency was “inactive”.

Assay: qHTS of pediatric cancer cell lines to identify multiple opportunities for drug repurposing: Primary screen for MG 63 (6-TG R) cells (AID 1347105); note: nearly all actives have a fitted effect of over 50% in size
Conditions: MG 63 (6-TG R) viability, CellTiter-Glo, 48 h; series mostly up to 46 µM
Summary of the method: as §1
With CC(N)C(=O)OC(C)(C)Cc1ccc(Cl)cc1 (stereo not given) the Potency was “inactive”.
For CN1CC(=O)N/C1=N/C(=O)Nc1cccc(Cl)c1, the Potency was “inactive”.
In the case of CCC1C(=O)OCC1Cc1cncn1C (stereo not given), the Potency is reported as “inactive”.
